According to PubChem BioAssay (NCI):
About 79,000 compounds went through this panel and 15% of them were active in at least one assay; those are over-represented in the sample as a whole. The source made the active and inactive calls. Rule as the data show it: active = growth inhibition above about 70%; inactive = the rest.

Assays:
[1] = NCI Yeast Anticancer Drug Screen. Data for the wt1 strain (AID 149);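 also: 0% = growth of vehicle-treated wt1 cultures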; details: S. cerevisiae wt1 strain (SPY 50644) growth inhibition, hits give high values
Summary of the method: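 The wt1 strain was treated with compounds, and growth was compared with vehicle-treated cultures to give inhibition.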

[2] = NCI Yeast Anticancer Drug Screen. Data for the rad50EPP+ strain (AID 151);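 also: 0% = growth of vehicle-treated control cultures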; details: S. cerevisiae rad50 mutant strain, hits give high values
Summary of the method: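 Strain rad50EPP+; compound exposure; % growth inhibition vs vehicle.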

[3] = NCI Yeast Anticancer Drug Screen. Data for the mgt1 strain (AID 153); details: S. cerevisiae mgt1 mutant growth inhibition, hits give high values
Summary of the method: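 Read-out: yeast growth inhibition vs vehicle control. Strain mgt1, drawn from a panel altered in DNA damage repair or cell cycle control.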

[4] = NCI Yeast Anticancer Drug Screen. Data for the rad50 strain (AID 155);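 also: 0% = growth of vehicle-only cultures of the same strain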; details: S. cerevisiae rad50 strain growth inhibition, hits give high values
Summary of the method: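 Cells are treated with compound, grown, and their growth is then scored against vehicle-only cultures of the same repair-deficient yeast strain.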

[5] = NCI Yeast Anticancer Drug Screen. Data for the mec2-1 strain (AID 157); details: S. cerevisiae mec2-1 strain, hits give high values
Summary of the method: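 Cells of the genetically defined mec2-1 yeast strain are incubated with test compound. Inhibition of growth is calculated against vehicle-treated controls.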

[6] = NCI Yeast Anticancer Drug Screen. Data for the sgs1 mgt1 strain (AID 161);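 also: 0% = growth of cultures given vehicle only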; details: S. cerevisiae sgs1 mgt1 strain, hits give high values
Summary of the method: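 Genetically altered yeast, compound exposure, growth inhibition relative to vehicle.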

[7] = NCI Yeast Anticancer Drug Screen. Data for the CLN2oe strain (AID 163);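 also: 0% = growth of vehicle-only control cultures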; details: S. cerevisiae CLN2oe strain, hits give high values
Summary of the method: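 Strain altered in cell-cycle control, incubated with compound; growth compared to solvent-treated controls.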

[8] = NCI Yeast Anticancer Drug Screen. Data for the cln2 rad14 strain (AID 165);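 also: 0% = growth equal to vehicle treated cultures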; details: S. cerevisiae cln2 rad14 strain, hits give high values
Summary of the method: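 The screen exposed genetically defined yeast (cln2 rad14) to test compounds and scored growth inhibition relative to vehicle-treated controls.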

[9] = NCI Yeast Anticancer Drug Screen. Data for the bub3 strain (AID 167); details: S. cerevisiae bub3 mutant strain, hits give high values
Summary of the method: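 Part of a panel of yeast mutants defective in DNA damage repair or cell cycle regulation. Each strain is grown with compound, and inhibition is calculated relative to solvent-treated cultures.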

[10] = NCI Yeast Anticancer Drug Screen. Data for the wt2 strain (AID 169);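 also: 0% = growth of vehicle-treated yeast cultures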; details: S. cerevisiae wt2 strain growth inhibition, hits give high values
Summary of the method: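 Steps: yeast strain treated with compound; growth recorded; inhibition calculated relative to cultures given vehicle alone.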

[11] = NCI Yeast Anticancer Drug Screen. Data for the mlh1 strain (AID 171);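 also: 0% = growth of vehicle-treated control cultures of the same strain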; details: S. cerevisiae mlh1 strain growth inhibition, hits give high values
Summary of the method: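 Yeast screen: mutant strain plus compound, growth scored against vehicle control wells.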

[12] = NCI Yeast Anticancer Drug Screen. Data for the sgs1 strain (AID 173);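 also: 0% = growth of vehicle-only control cultures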; details: S. cerevisiae sgs1 mutant, hits give high values
Summary of the method: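 Inhibition of yeast growth served as the measure. The mutant strain was treated with each compound, and growth was normalised to cultures receiving vehicle alone.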

[13] = NCI Yeast Anticancer Drug Screen. Data for the mlh1 rad18 strain (AID 175); details: S. cerevisiae mlh1 rad18 strain growth inhibition, hits give high values
Summary of the method: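 Compound-treated yeast growth, normalised to vehicle controls. Strain bears defined DNA repair mutations.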

[14] = NCI Yeast Anticancer Drug Screen. Data for the rad18 strain (AID 177); details: S. cerevisiae rad18 mutant growth inhibition, hits give high values
Summary of the method: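 Inhibition values reflect reduced yeast growth compared with vehicle-treated controls, using a strain engineered with a DNA damage repair defect.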

[15] = NCI Yeast Anticancer Drug Screen. Data for the rad52 strain (AID 147);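 also: 0% = growth of vehicle-treated control cultures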; details: S. cerevisiae rad52 mutant growth inhibition, hits give high values
Summary of the method: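 Genetically altered yeast (DNA damage repair defect) treated with compound; inhibition calculated relative to vehicle.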

[16] = NCI Yeast Anticancer Drug Screen. Data for the rad14 strain (AID 159);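 also: 0% = growth of vehicle-treated control cultures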; details: S. cerevisiae rad14 strain growth inhibition, hits give high values
Summary of the method: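 Readout: yeast growth inhibition, referenced to vehicle-only cultures. Strain bears a defined alteration in DNA damage repair.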

[17] = at 5.0 µM (retest, dose inferred, filed as 0.5)
[18] = at 50.0 µM (retest, dose inferred, filed as 5.0)

Measured: growth inhibition

COC(=O)C(F)C(Br)C(=O)OC (stereo unspecified)
inactive: [1]; at 1.2 µM -3% | [2]; at 1.2 µM 28% | [3]; at 1.2 µM 16% | [4]; at 1.2 µM -5% | [4]; at 3.7 µM 60% | [5]; at 1.2 µM 20% | [6]; [17] 8% | [6]; [18] 12% | [7]; at 1.2 µM 43% | [8]; [17] 5% | [8]; [18] -42% | [9]; at 1.2 µM 64% | [9]; [17] 11% | [9]; [18] -21% | [10]; at 1.2 µM 55% | [11]; at 1.2 µM 66% | [12]; at 1.2 µM 48% | [14]; at 1.2 µM 29%
active: [1]; at 3.7 µM 74% | [1]; at 11.0 µM 97% | [1]; at 33.0 µM 98% | [1]; at 100.0 µM 99% | [2]; at 3.7 µM 90% | [2]; at 11.0 µM 97% | [2]; at 33.0 µM 98% | [2]; at 100.0 µM 97% | [3]; at 3.7 µM 82% | [3]; at 11.0 µM 98% | [3]; at 33.0 µM 99% | [3]; at 100.0 µM 99% | [4]; [17] 88% | [4]; at 11.0 µM 96% | [4]; at 33.0 µM 98% | [4]; [18] 99% | [4]; at 50.0 µM 90.8% | [4]; at 100.0 µM 98% | [5]; at 3.7 µM 73% | [5]; [17] 93% | [5]; at 11.0 µM 95% | [5]; at 33.0 µM 98% | [5]; [18] 100% | [5]; at 50.0 µM 93% | [5]; at 100.0 µM 99% | [6]; at 50.0 µM 92.5% | [7]; at 3.7 µM 91% | [7]; at 11.0 µM 97% | [7]; at 33.0 µM 98% | [7]; at 100.0 µM 100% | [8]; at 50.0 µM 84.2% | [9]; at 3.7 µM 94% | [9]; at 11.0 µM 98% | [9]; at 33.0 µM 99% | [9]; at 50.0 µM 91.4% | [9]; at 100.0 µM 97% | [10]; at 3.7 µM 95% | [10]; at 11.0 µM 98% | [10]; at 33.0 µM 99% | [10]; at 100.0 µM 100% | [11]; at 3.7 µM 96% | [11]; at 11.0 µM 98% | [11]; at 33.0 µM 99% | [11]; at 100.0 µM 99% | [12]; at 3.7 µM 95% | [12]; at 11.0 µM 98% | [12]; at 33.0 µM 99% | [12]; at 100.0 µM 99% | [13]; [17] 94% | [13]; [18] 98% | [13]; at 50.0 µM 90% | [14]; at 3.7 µM 88% | [14]; at 11.0 µM 98% | [14]; at 33.0 µM 92% | [14]; at 100.0 µM 98%

CN(CCc1ccc(Br)cc1)CCN1CCCCC1
active: [15]; at 33.0 µM 81% | [15]; at 100.0 µM 98% | [1]; at 100.0 µM 97% | [3]; at 11.0 µM 70% | [3]; at 33.0 µM 94% | [3]; at 100.0 µM 99% | [4]; at 33.0 µM 91% | [4]; [18] 74% | [4]; at 50.0 µM 78.3% | [4]; at 100.0 µM 98% | [5]; at 33.0 µM 74% | [5]; [18] 73% | [5]; at 50.0 µM 86.7% | [5]; at 100.0 µM 99% | [16]; at 33.0 µM 97% | [16]; at 100.0 µM 98% | [6]; [18] 86% | [6]; at 50.0 µM 92.5% | [7]; at 33.0 µM 78% | [7]; at 100.0 µM 98% | [8]; [18] 88% | [8]; at 50.0 µM 83.2% | [9]; at 33.0 µM 94% | [9]; [18] 88% | [9]; at 50.0 µM 91% | [9]; at 100.0 µM 98% | [10]; at 33.0 µM 93% | [10]; at 100.0 µM 99% | [11]; at 33.0 µM 82% | [11]; at 100.0 µM 99% | [13]; [18] 86% | [13]; at 50.0 µM 92.5% | [14]; at 33.0 µM 94% | [14]; at 100.0 µM 98%
inactive: [15]; at 1.2 µM 19% | [15]; at 3.7 µM 26% | [15]; at 11.0 µM 51% | [1]; at 1.2 µM 8% | [1]; at 3.7 µM 16% | [1]; at 11.0 µM 20% | [1]; at 33.0 µM 60% | [3]; at 1.2 µM 7% | [3]; at 3.7 µM 20% | [4]; at 1.2 µM 15% | [4]; at 3.7 µM 18% | [4]; [17] 9% | [4]; at 11.0 µM 38% | [5]; at 1.2 µM 17% | [5]; at 3.7 µM 24% | [5]; [17] 13% | [5]; at 11.0 µM 35% | [16]; at 1.2 µM 31% | [16]; at 3.7 µM 49% | [16]; at 11.0 µM 68% | [6]; [17] 30% | [7]; at 1.2 µM 15% | [7]; at 3.7 µM 26% | [7]; at 11.0 µM 46% | [8]; [17] 55% | [9]; at 1.2 µM 20% | [9]; at 3.7 µM 29% | [9]; [17] 20% | [9]; at 11.0 µM 60% | [10]; at 1.2 µM 8% | [10]; at 3.7 µM 23% | [10]; at 11.0 µM 47% | [11]; at 1.2 µM 11% | [11]; at 3.7 µM 22% | [11]; at 11.0 µM 41% | [13]; [17] 6% | [14]; at 1.2 µM 27% | [14]; at 3.7 µM 53% | [14]; at 11.0 µM 54%
